# Source: PubChem BioAssay (NCATS)
# Records with an inconclusive call do not appear. Where a call stands in place of a potency, no number is given. Activity calls are given as the source filed them. The call rests on the fitted dose curve; in most records, active means well fitted cell-killing curve with a large enough effect; inconclusive means small, poorly fitted or top-dose-only effect, or effect the other way; inactive means flat fitted curve, though single readings scatter.
# Test: qHTS of pediatric cancer cell lines to identify multiple opportunities for drug repurposing: Confirmatory screen for Rh18 cells (AID 1347125); further: nearly all actives have a fitted effect of over 55% in size
# Conditions: Rh18 rhabdomyosarcoma cells, viability; series mostly up to 45.9 µM
# Excerpt: Drug repurposing or repositioning has been offered as a strategy for drug development in oncology programs. This approach has special potential for childhood cancers and other rare or orphan diseases, where the expected return on new drug development has been a disincentive to pharmaceuticals.
# In this project we exploit the poly-pharmacology of drugs to discover new indications via phenotypic screening of a panel of 19 well-characterized cell lines derived from solid tumors seen in children and adolescents. The goal is to identify approved drugs with previously unrecognized anticancer properties that has the potential to reveal new mechanisms and biological processes involved in carcinogenesis or drug resistance. We employed a titration-based paradigm (quantitative high-throughput screening or qHTS), where all compounds were tested at multiple concentrations for their effect on cell viability. Concentration-response curves (CRCs) were derived directly from the primary screen, and both potency and efficacy values were used to identify compounds with robust bioactivity profiles. We screened the NIH Chemical Genomics Center (NCGC) Pharmaceutical Collection (NPC) and Mechanism Interrogation Plate (MIPE) small molecule collections of approved and investigational compounds against these cell lines; and measured metabolically active cells after 48 hours of compound treatment as a proxy for cell viability.
# Assay Submitter: Nathalia J. Martinez, National Center for Advancing Translational Sciences, National Institutes of Health, Rockville, MD, USA; email: natalia.martinez@nih.gov
# [1] Shen, M et al. Quantitative high-throughput phenotypic screening of pediatric cancer cell lines identifies multiple opportunities for drug repurposing. Oncotarget 2017 Dec 19;9(4):4758-4772. PMID 29435139.
# The cells were obtained from University of North Carolina (UNC), Pediatric Preclinical Testing Program (PPT), and Coriell Institute (CI).
# qHTS cell viability assay:
# Cells were assayed in growth media at a density of 500-1,000 cells/well. Five microliters of cells were dispensed into 1,536-well, white, solid-bottom, TC-treated plates (Greiner Bio One) using a multidrop dispenser and incubated at 37 degrees C, 5% CO2, under a humidified atmosphere for 5 hours. Twenty-three nanoliters of compounds and controls (neutral control DMSO or positive control bortezomib at final concentration of 2.3 µM) were subsequently transferred by Kalypsys pintool. For primary screens, the MIPE collection was tested at 11-point dilutions (final concentrations range from 0.78 nM to 46 µM) and the NPC collection at 8-point dilutions (final concentrations range from 0.59 nM to 46 µM). Compounds tested in follow-up screens were assayed at 11-point dilutions. Cells were incubated for 48 hours, followed by addition of 3 µL of CellTiter-Glo (Promega). After a 15 min incubation at room temperature, samples were analyzed for luminescence intensity using a ViewLux High-throughput CCD imager equipped with clear filters.
# Potency means the concentration at half of the fitted maximal effect.
row,SMILES,Potency
1,CC1(C)CC(=O)c2c(C(F)(F)F)nn(-c3ccc(C(N)=O)c(NC4CCC(O)CC4)c3)c2C1 (stereo not given),0.261 µM (active)
2,O=C(CC12CC3CC(CC(C3)C1)C2)Nc1cccc2nc(NCCNCCO)ccc12,inactive
3,Nc1[nH]nc2nnc(-c3c(-c4ccccc4)nn4ccccc34)cc12,20.8 µM (active)
4,CN1N=C(N)c2cn([C@@H]3O[C@H](COP(=O)(O)O)[C@@H](O)[C@@H]3O)c3ncnc1c23,0.329 µM (active)
5,C=C1[C@H](n2cnc3c(=O)[nH]c(N)nc32)C[C@H](O)[C@H]1CO,inactive
6,CSc1cccc(Nc2ncc3cc(-c4c(Cl)cccc4Cl)c(=O)n(C)c3n2)c1,3.29 µM (active)
7,CO[C@H]1/C=C\O[C@@]2(C)Oc3c(C)c(O)c4c(O)c(c5c(nc6cc(C)ccn65)c4c3C2=O)NC(=O)C(C)=CC=C[C@H](C)[C@H](O)[C@@H](C)[C@@H](O)[C@@H](C)[C@H](OC(C)=O)[C@H]1C,inactive
8,CCOC(=O)[C@H](CCc1ccccc1)N[C@@H](C)C(=O)N1CCCC1C(=O)O (stereo not given in full),13.1 µM (active)
9,COC1CCC(C(=O)c2ccc3nc4c(cc3c2)CCCO4)CC1 (stereo not given),inactive
10,CC1=C(CC(=O)O)c2cc(F)ccc2C1=Cc1ccc(S(C)=O)cc1 (stereo not given),inactive
11,CCC[C@H](Nc1nc(-c2ccc(NC(=O)NCC)c(OC)c2)ncc1C)c1cccnc1,inactive
12,CCCCn1c(=O)n(Cc2ccccc2F)c(=O)c2[nH]c(Cc3ccc(NC(C)=O)cc3)nc21,inactive
13,CC(C)(C)c1[nH]cnc1C=c1[nH]c(=O)c(=Cc2ccccc2)[nH]c1=O,0.016 µM (active)
14,CC(C)C[C@@H](C(=O)N[C@H](C(=O)OC1CCCC1)c1ccccc1)[C@H](O)C(=O)NO,inactive
15,Cc1ccc(C(=O)N(CCCN)[C@@H](c2oc3cc(Cl)ccc3c(=O)c2Cc2ccccc2)C(C)C)cc1,26.1 µM (active)
16,COc1cc(CNC(=O)CCCCC=CC(C)C)ccc1O,inactive
17,Cc1cccc(-c2[nH]c(C(C)(C)C)nc2-c2ccc3c(c2)OCO3)n1,inactive
18,Cc1ccc(S(=O)(=O)Nc2nc3ccccc3nc2Nc2ccc3nsnc3c2)cc1,inactive
19,COc1cc2ncnc(Nc3cc(Br)c(O)c(Br)c3)c2cc1OC,inactive
20,CCC(=O)OCC(=O)[C@@]1(OC(=O)CC)[C@@H](C)C[C@@H]2[C@H]3CCC4=CC(=O)C=C[C@]4(C)[C@@]3(F)[C@@H](O)C[C@@]21C,inactive

row,SMILES,Potency
1,Cc1c(C(=O)Nc2ccc(N3C[C@@H](C)O[C@@H](C)C3)nc2)cccc1-c1ccc(OC(F)(F)F)cc1,inactive
2,CC1CNc2c(cccc2S(=O)(=O)N[C@@H](CCCN=C(N)N)C(=O)N2CC[C@@H](C)C[C@@H]2C(=O)O)C1 (stereo not given in full),inactive
3,CC[C@]1(O)C[C@H]2CN(CCC3=c4ccccc4=N[C]3[C@@](C(=O)OC)(c3cc4c(cc3OC)N(C)[C@H]3[C@@](O)(C(N)=O)[C@H](O)[C@]5(CC)C=CCN6CC[C@]43[C@@H]65)C2)C1,inactive
4,Cc1cnc(-c2cc(N3CCN(C(=O)CCS(C)(=O)=O)CC3)ncc2Cl)c(C)c1,inactive
5,CCC(=O)N1CCN(c2ccc(-n3c(=O)ccc4cnc5ccc(-c6cnc7ccccc7c6)cc5c43)cc2C(F)(F)F)CC1,inactive
6,Cc1ccc(C(=O)N(CCCN)[C@@H](c2nc3cc(Cl)ccc3c(=O)n2Cc2ccccc2)C(C)C)cc1,inactive
7,CN(C)CCN(C)C(=O)c1ccc(NC(=O)Nc2ccc(-c3nc(N4CCOCC4)c4ccn(CC(F)(F)F)c4n3)cc2)cc1,3.29 µM (active)
8,CO[C@H]1/C=C\O[C@@]2(C)Oc3c(C)c(O)c4c(O)c(c(C=NN5CCN(C6CCCC6)CC5)c(O)c4c3C2=O)NC(=O)C(C)=CC=C[C@H](C)[C@H](O)[C@@H](C)[C@@H](O)[C@@H](C)[C@H](OC(C)=O)[C@H]1C,inactive
9,N#CC(=C1Nc2ccccc2S1)c1ccnc(OCc2ccc(CN3CCOCC3)cc2)n1,inactive
10,NC(N)=Nc1nc(CSCCC(N)=NS(N)(=O)=O)cs1,inactive
11,CCNC(=O)c1noc(-c2cc(C(C)C)c(O)cc2O)c1-c1ccc(CN2CCOCC2)cc1,0.0928 µM (active)
12,COc1ccc2c(c1)c(C1=C(c3c[nH]c4ccccc34)C(=O)NC1=O)cn2CCCN(C)C,inactive
13,CC1(COc2ccc3c(c2)ncn3-c2ccc3cccc(N4CCC(N)CC4)c3n2)COC1,inactive
14,CC(C)C[C@H](NC(=O)c1cc2ccccc2s1)C(=O)N1CCN(C(=O)[C@H](CO)NS(=O)(=O)c2ccc(Cl)cc2Cl)CC1,inactive
15,CC(=O)N1CCN(c2ccc(OCc3nn(C)c(C)c3-c3cccc4c(CCCOc5cc(C)c(Cl)c(C)c5)c(C(=O)O)n(Cc5cccnc5)c34)cc2)CC1,inactive
16,COC(=O)[C@H](c1ccccc1Cl)N1CCc2sccc2C1,inactive
17,C=CC(=O)Nc1cccc(Sc2nc(Nc3ccc(N4CCN(C)CC4)cc3)ncc2Cl)c1,16.5 µM (active)
18,C[C@@]1(c2cc(-c3cncnc3)c(F)cc2F)CCSC(N)=N1,inactive
19,Nc1ccc(-c2ccc3ncc4ccc(=O)n(-c5cccc(C(F)(F)F)c5)c4c3c2)cn1,0.928 µM (active)
20,Cc1csc(-c2nnc(Nc3ccc(Oc4ncccc4-c4ccnc(N)n4)cc3)c3ccccc23)c1,inactive
